# According to the supplement of paper PMC6607015:
# Where a name gives a salt, the structure may show the parent alone.
# Key:
# Conditions in all cases: compound concentration in added solution (µM; 5 µl added to 20 µl cells): 10; 18 h
# A431 [1] = experiment: LBPA endosome anti-LBPA integrated intensity (sum per cell), Z-score; higher = more LBPA staining
# How it was run: (§1)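 After 18 h on 5 µl of 10 µM compound solution in duplicate 384-well imaging plates, HeLa MZ or A431 cells, seeded at 3,500 per well in 20 µl, were fixed with 4% PFA. They were then labelled with 6C4 anti-LBPA antibody, filipin, propidium iodide and CellTracker green, and four 20× fields were recorded per well. Integrated LBPA or filipin intensity per cell, whole-cell or within LBPA endosomes, came from MetaXpress segmentation and was normalised to Z-scores in AcuityXpress.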
# HeLa MZ [2] = experiment: as above
# How it was run: as §1
# A431 [3] = experiment: whole-cell filipin (free cholesterol) integrated intensity, Z-score; higher = more cholesterol staining
# How it was run: as §1
# HeLa MZ [4] = experiment: as above
# How it was run: as §1
# A431 [5] = experiment: filipin (cholesterol) integrated intensity within LBPA endosomes, Z-score; higher = more cholesterol in LBPA endosomes
# How it was run: as §1
# HeLa MZ [6] = experiment: as above
# How it was run: as §1
SMILES,LBPA endosome anti-LBPA integrated intensity (z-score) (A431 [1]),LBPA endosome anti-LBPA integrated intensity (z-score) (HeLa MZ [2]),whole-cell filipin (z-score) (A431 [3]),whole-cell filipin (z-score) (HeLa MZ [4]),filipin (z-score) (A431 [5]),filipin (z-score) (HeLa MZ [6])
Clc1ccccc1C(c1ccccc1)(c1ccccc1)n1ccnc1 [Clotrimazole],-0.44,0.655,-0.0982,0.216,-0.276,-0.063
Cc1cc(C)nc(NS(=O)(=O)c2ccc(N)cc2)n1 [Sulfamethazine sodium salt],-0.34,0.511,0.128,-0.158,-0.422,-0.588
CC(=O)O[C@]1(C(C)=O)CC[C@H]2[C@@H]3C=C(C)C4=CC(=O)CC[C@@H]4[C@H]3CC[C@@]21C [Nomegestrol acetate],0.292,0.691,1.29,1.28,0.654,0.778
Cn1nnc2c(C(N)=O)ncn2c1=O [Temozolomide],-0.384,0.224,-0.454,0.0676,-0.437,-0.627
CN(C)CCC(c1ccc(Br)cc1)c1ccccn1 (configuration not stated) [Brompheniramine maleate],-0.686,-0.0361,-0.609,-0.596,-0.344,0.233
Nc1ccc(S(=O)(=O)c2ccc(N)cc2)cc1 [Dapsone],-0.514,-0.767,-0.45,-0.817,-0.55,-0.603
CN(C)CCC=C1c2ccccc2CCc2ccccc21 [Amitryptiline hydrochloride],2.23,1.04,1.41,0.0305,2.47,1.81
C1N2CN3CN1CN(C2)C3 [Methenamine],-0.374,0.113,-0.146,0.773,-0.379,-0.0431
N=C(N)NCCN1CCCCCCC1 [Guanethidine sulfate],-0.647,-1.05,-0.871,-0.0594,-0.596,-0.454
CCCN(CCC)CCc1cccc2c1CC(=O)N2 [Ropinirole HCl],-0.0677,0.764,-0.368,0.26,-0.342,0.248
CCc1oc2ccccc2c1C(=O)c1cc(Br)c(O)c(Br)c1 [Benzbromarone],-0.388,-0.283,-0.536,-0.296,-0.47,-0.42
CNC(=O)c1c(I)c(C(=O)NCC(=O)Nc2c(I)c(C(=O)O)c(I)c(C(=O)NCCO)c2I)c(I)c(N(C)C(C)=O)c1I [Ioxaglic acid],-0.421,-0.394,-0.282,-0.455,-0.384,-0.571
CCCNC(C)C(=O)Nc1ccccc1C (configuration not stated) [Prilocaine hydrochloride],-0.398,-0.0706,-0.685,-0.312,-0.467,-0.406
O=C(O)Cc1ccccc1Nc1c(Cl)cccc1Cl [Diclofenac sodium],-0.542,-0.789,-0.65,-0.702,-0.505,-0.603
CCC(=O)O[C@@H](O[P@](=O)(CCCCc1ccccc1)CC(=O)N1C[C@H](C2CCCCC2)C[C@H]1C(=O)O)C(C)C [Fosinopril],-0.177,-0.153,-0.025,0.0232,-0.364,-0.383
COc1ccc2c(c1)N(C[C@H](C)CN(C)C)c1ccccc1S2 [Methotrimeprazine maleat salt],2.94,1.48,1.03,-0.207,1.82,1.55
c1ccc(-c2ccc(C(c3ccccc3)n3ccnc3)cc2)cc1 (configuration not stated) [Bifonazole],-0.285,0.816,0.345,0.00932,-0.374,-0.192
COc1ccccc1Oc1c(NS(=O)(=O)c2ccc(C(C)(C)C)cc2)nc(-c2ncccn2)nc1OCCO [Bosentan],-0.54,-0.445,-0.199,0.0121,-0.493,-0.438
CCOCCn1c(N2CCCN(C)CC2)nc2ccccc21 [Emedastine],-0.464,0.747,-0.629,-0.502,-0.536,-0.461
N#Cc1ccc(C2CCCc3cncn32)cc1 (configuration not stated) [Fadrozole hydrochloride],-0.639,-1.49,-1.18,-0.874,-0.538,-0.502
Clc1ccc(C(c2ccccc2Cl)C(Cl)Cl)cc1 (configuration not stated) [Mitotane],-0.586,-1.29,-0.251,-0.167,-0.511,-0.815
Cc1c(OCC(F)(F)F)ccnc1C[S+]([O-])c1nc2ccccc2[nH]1 (configuration not stated) [Lansoprazole],-0.504,0.142,0.199,0.176,-0.31,-0.222
NC[C@H]1O[C@H](O[C@H]2[C@H](O)[C@@H](O[C@H]3O[C@H](CO)[C@@H](O)[C@H](N)[C@H]3O)[C@H](N)C[C@@H]2N)[C@H](N)C[C@@H]1O [Tobramycin],-0.535,-1.57,-0.669,-0.773,-0.528,-0.681
CN(C)CCC[C@@]1(c2ccc(F)cc2)OCc2cc(C#N)ccc21 [Escitalopram],-0.359,1.34,0.0689,0.675,-0.134,0.883

SMILES,LBPA endosome anti-LBPA integrated intensity (z-score) (A431 [1]),LBPA endosome anti-LBPA integrated intensity (z-score) (HeLa MZ [2]),whole-cell filipin (z-score) (A431 [3]),whole-cell filipin (z-score) (HeLa MZ [4]),filipin (z-score) (A431 [5]),filipin (z-score) (HeLa MZ [6])
N=C(NCCCCCCNC(=N)NC(=N)Nc1ccc(Cl)cc1)NC(=N)Nc1ccc(Cl)cc1 [Chlorhexidine],-0.526,-0.794,-1.08,-1.91,-0.271,-0.107
NS(=O)(=O)c1cc2c(cc1C(F)(F)F)NCNS2(=O)=O [Hydroflumethiazide],-0.486,-0.967,-0.738,-0.664,-0.455,-0.522
C[C@H](CS)C(=O)N1CCC[C@H]1C(=O)O [Captopril],-0.394,-0.389,-0.482,0.478,-0.442,-0.261
CC(C(=O)O)c1ccc(N2Cc3ccccc3C2=O)cc1 (configuration not stated) [Indoprofen],-0.353,0.541,-0.0864,0.103,-0.445,-0.482
Cc1ccc(Cl)c(Nc2ccccc2C(=O)O)c1Cl [Meclofenamic acid sodium salt monohydrate],-0.528,-0.676,-0.856,-0.416,-0.531,-0.606
CNCCCN1c2ccccc2CCc2ccccc21 [Desipramine hydrochloride],2.09,0.947,1.99,0.636,2.34,2.58
CN1CCN2c3ncccc3Cc3ccccc3C2C1 (configuration not stated) [Mirtazapine],-0.296,0.0872,-0.206,0.74,-0.391,0.392
O=C(c1ccc(OCCN2CCCCC2)cc1)c1c(-c2ccc(O)cc2)sc2cc(O)ccc12 [Raloxifene hydrochloride],2.74,1.35,1.48,2.28,3.61,5.61
CCn1cc(C(=O)O)c(=O)c2cc(F)c(N3CCNC(C)C3)c(F)c21 (configuration not stated) [Lomefloxacin hydrochloride],-0.676,-1.53,-1.2,-0.837,-0.597,-0.65
Nc1ccc(S(N)(=O)=O)cc1 [Sulfanilamide],-0.59,-0.84,-0.27,0.397,-0.496,-0.373
CCCCNc1c(C(=O)OCC)c(C)nc2c1cnn2CC [Tracazolate hydrochloride],0.273,1.37,0.113,1.2,0.00245,0.287
CCn1cc(C(=O)O)c(=O)c2cc(F)c(N3CCNCC3)nc21 [Enoxacin],-0.309,-0.0536,0.119,0.315,-0.364,-0.345
Nc1nc(N)c2nc(-c3ccccc3)c(N)nc2n1 [Triamterene],0.172,-1.01,-0.647,-1.14,-0.443,-0.487
CN(C)CC/C=C1\c2ccccc2CSc2ccccc21 [Dosulepin hydrochloride],1.61,0.828,1.17,0.164,1.82,0.976
COc1cc(Cc2cnc(N)nc2N)cc(OC)c1OC [Trimethoprim],-0.479,-0.434,-0.787,-0.667,-0.515,-0.558
Cn1c(=O)c2[nH]cnc2n(C)c1=O [Aminophylline],-0.25,0.505,-0.204,0.324,-0.281,-0.178
Cc1cnc(C(=O)NCCc2ccc(S(=O)(=O)NC(=O)NC3CCCCC3)cc2)cn1 [Glipizide],-0.539,0.251,-1.07,-1.32,-0.587,-0.757
CC1CS(=O)(=O)CCN1/N=C/c1ccc([N+](=O)[O-])o1 (configuration not stated) [Nifurtimox],-0.541,-0.54,0.0023,-0.211,-0.444,-0.628
COc1ccc2cc([C@H](C)C(=O)O)ccc2c1 [Naproxen],-0.53,-0.655,-0.923,-0.439,-0.525,-0.644
NC(N)=Nc1nc(CSCC/C(N)=N/S(N)(=O)=O)cs1 [Famotidine],-0.5,-0.604,-0.838,-0.898,-0.447,-0.623
CCCCC(O)c1ccccc1 (configuration not stated) [Fenipentol],-0.545,-0.11,-0.922,-0.426,-0.553,-0.613
CCC(=O)[C@@]1(C)[C@H](C)C[C@H]2[C@@H]3CCC4=CC(=O)C=C[C@]4(C)[C@H]3[C@@H](O)C[C@@]21C [Rimexolone],-0.0932,0.328,0.343,-0.0902,-0.235,-0.418
CN(C)CCOc1ccc(/C(=C(/CCCl)c2ccccc2)c2ccccc2)cc1 [Toremifene],2.64,0.267,2.3,1.93,2.35,3.94
